SMILES strings stand for the structures. About 83,000 compounds went through this panel and 20% of them were active in at least one assay; those are over-represented in the sample as a whole.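 Each cell line was grown in a 96-well plate and treated with one concentration of compound for 48 hours. Values below 10 were considered active.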 Values without a mark were called inactive. The source made the active and inactive calls.

In this test the test system is SK-MEL-2 melanoma. Description: NCI-60 one-dose screen, 48 h (100 = growth as untreated, 0 = no growth, -100 = all killed). Particulars: 10 µM unless noted.
As to `CCCCCCOC(=O)c1cc(-c2ccc(F)cc2)nc2ccccc12`, the growth is 101%.

Turning to `CN1CCN(c2ccc(Nc3nc(NCCNS(=O)(=O)c4ccccc4)c4sccc4n3)cc2)CC1`, the growth was 98.6%.

Consider `CN1CCN(Cc2ccc(NC(=O)c3cncc(C#Cc4cnc5ccc(O[C@@H]6CCOC6)nn45)c3)cc2C(F)(F)F)CC1`, for which the growth is -78.3% (active).

With `CC(C)(C)Nc1nc2c(OCCc3ccccc3)cccn2c1-c1ccc([N+](=O)[O-])cc1`, the growth was 60.5%.

As to `N#Cc1c(-c2cccs2)cc(-c2cnccn2)nc1SCC(=O)N/N=C/c1ccc(Cl)cc1`, the growth was 121%.

As for `CN(C)CCCOc1ccc(C(=C(c2ccccc2)C2CCCC2)c2ccc(OCCCN(C)C)cc2)cc1`, the growth was -94.3% (active).

Consider `N#Cc1nc(-c2ccc(Cl)cc2)oc1N1CCC(S(=O)(=O)N2CCOCC2)CC1`, for which the growth is 114%.

Take `CC(=O)C1=C(C)NC(NNc2ccccc2)=NC1c1ccc([N+](=O)[O-])cc1` (stereo unspecified): the growth was 102%.

As for `COC(=O)c1ccc(NC2=C(Cl)C(=O)C(C)=C(C)C2=O)cc1`, the growth is 69.1%.

As to `C=C(C=O)[C@@H]1CC[C@]2(C(=O)O)CC[C@]3(C)C(CC[C@@H]4[C@@](C)(CCC#N)[C@H](C(=C)C=O)CC[C@]43C)[C@@H]12` (stereo partly specified), the growth was 61.1%.

Turning to `CCOC(=O)C1=C(C)NC(C)=C(C(=O)OC(C)C)C1c1cccc(C#N)c1` (stereo unspecified), the growth is 106%.

In the case of `CC1(C)CC[C@]23CC[C@]4(C)[C@H](CC[C@@H]5[C@@]6(C)CC[C@H](NCO)C(C)(C)[C@@H]6CC[C@]54C)[C@H]2[C@H]1OC3`, the growth is 97.2%.

Turning to `COc1ccc(C(=NNS(=O)(=O)c2ccc(C)cc2)c2ccccc2)cc1OC`, the growth is 101%.

Take `COc1cccc2c1C=CC1(O2)Oc2cccc(OC)c2C=C1C` (stereo unspecified): the growth was 57.7%.

For the compound `Cc1csc(/N=C(N)/N=C(\N)c2cccnc2)n1`, the growth was 68.2%.

Consider `Cc1ccc(/C=N/Nc2nc(Nc3ccccc3)nc(Nc3ccc(S(N)(=O)=O)cc3)n2)cc1`, for which the growth is 77.8%.

Take `CCCC[n+]1ccc(SCC(=O)n2ccc3ccccc32)c2ccccc21`: the growth was 99.9%.

With `O=[N+]([O-])c1ccc(NC(=S)NNC(=S)Nc2ccc(Br)cc2)cc1`, the growth is 105%.

On to `CCOP(=O)(OCC)OC[C@]12CCC(C)(C)CC1C1=CC[C@@H]3[C@@]4(C)CCCNC(C)(C)[C@@H]4CC[C@@]3(C)[C@]1(C)CC2` (stereo partly specified), for which the growth was 121%.

As to `CNC(=O)Nc1ccc(Nc2cc(-c3ccc(-n4cccn4)cc3)[nH]n2)c(C)c1`, the growth is 122%.

Take `O=C(CCCCCCNC(=O)c1csc(Br)n1)NO`: the growth was 57.3%.

With `NS(=O)(=O)c1ccc(Nc2nc(N/N=C/c3ccc4c(c3)OCO4)nc(Nc3ccccc3)n2)cc1`, the growth is 55.8%.

As to `CCc1cc2c(cc1Cl)nc1c(=O)[nH]c(=O)nc-1n2CCOCC(C)C`, the growth was 80.1%.

Take `COc1cc(C(=O)c2cc(C(C)=O)c3cccc(C)n23)cc(OC)c1OC`: the growth is -11.8% (active).

Regarding `Nc1ncc(-c2ccc3ncnc(NCc4ccccc4)c3c2)cn1`, the growth is 71%.

With `COc1ccc2c(c1)c(-c1nn3cc(-c4ccncc4)nc3s1)cn2C`, the growth was 104%.

For the origin of these results see PubChem BioAssay (NCI).
